Mac1 fbg enh: enhancers of CD11b/CD18 adhesion to fibrinogen, primary screen, K562 cells, luminescence | AID 1499, 2009 | Integrin beta-2 (Homo sapiens) + Integrin alpha-M (Homo sapiens), P05107+P11215 | ATPlite luminescence | actives 0.07% (n = 93,000) | activation, % at 10 µM;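 active means 10 µM primary screen giving 50% or more activity, confirmed by 40% or more on retest at that dose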
Target sequence (P05107 whole entry, looked up, other chains not shown): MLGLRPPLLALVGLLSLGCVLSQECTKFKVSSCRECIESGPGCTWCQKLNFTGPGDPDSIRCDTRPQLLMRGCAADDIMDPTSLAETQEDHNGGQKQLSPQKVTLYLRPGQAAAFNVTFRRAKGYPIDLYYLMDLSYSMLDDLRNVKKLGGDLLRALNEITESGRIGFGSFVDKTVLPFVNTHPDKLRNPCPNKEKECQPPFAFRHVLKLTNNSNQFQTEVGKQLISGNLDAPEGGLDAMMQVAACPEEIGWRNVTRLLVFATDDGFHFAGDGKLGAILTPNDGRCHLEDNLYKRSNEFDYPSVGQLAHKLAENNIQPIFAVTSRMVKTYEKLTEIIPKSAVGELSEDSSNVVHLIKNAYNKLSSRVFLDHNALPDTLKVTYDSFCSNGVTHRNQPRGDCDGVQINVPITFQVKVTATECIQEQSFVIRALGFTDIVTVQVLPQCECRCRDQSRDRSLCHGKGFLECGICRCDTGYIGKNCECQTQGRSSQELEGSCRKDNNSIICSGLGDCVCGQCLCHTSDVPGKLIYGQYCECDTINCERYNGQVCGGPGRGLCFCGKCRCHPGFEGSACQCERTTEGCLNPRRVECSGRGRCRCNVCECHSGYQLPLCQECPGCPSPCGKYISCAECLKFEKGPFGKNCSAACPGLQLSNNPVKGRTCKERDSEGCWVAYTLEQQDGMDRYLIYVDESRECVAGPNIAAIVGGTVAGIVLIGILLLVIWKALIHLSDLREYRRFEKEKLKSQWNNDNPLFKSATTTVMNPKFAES
CD11b adhes inh: inhibitors of CD11b/CD18 adhesion to fibrinogen, primary screen, K562 cells, luminescence; ATPlite luminescence; Mn2+ added to activate the integrin; Integrin beta-2 (Homo sapiens) + Integrin alpha-M (Homo sapiens), P05107+P11215; actives 0.54% (n = 93,000); inhibition, % at 10 µM;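 active means primary inhibition of 50% or more at 10 µM, then 40% or more on retest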
Pyk2 oligo antag: antagonists of Pyk2 self-association, primary screen, Q293 cells, FERM NanoBiT luminescence, HTS; Protein-tyrosine kinase 2-beta (Homo sapiens), Q14289; hits give low values; z-score (the deposit names both 25 µM and 10 µM); actives 0.83% (n = 99,000); AID 1347419, 2020;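 active means Z-score of -3 or lower, scaled per plate to the spread of control and sample wells; inactive means z-score above -3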;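 further: negative z-score means lost luminescence so less FERM oligomerization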
Ec RNAP inh: E. coli RNAP inhibitors, biochemical. inhibition, %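 (tested at 10 µM)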. actives 0.2% (n = 62,000). DNA-directed RNA polymerase subunit beta (Escherichia coli (strain K12)), P0A8V2. E. coli RNA polymerase, fluorescence transcription assay; in the data active means inhibition above about 20%;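 further: 0% = enzyme without compound and 100% = no enzyme blank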
Cav3 T inh: Cav3.2 calcium influx blockers – cell-based, Fluo-4 calcium fluorescence, FDSS, MLSMR library, primary screen; Voltage-dependent T-type calcium channel subunit alpha-1H (Homo sapiens), O95180; Cav3.2-expressing cells; hits give low values; B-score at 10 µM; actives 4% (n = 100,000); AID 449739, 2010;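 active means single-dose well whose peak fluorescence ratio is a statistical outlier from its plate by either plate-standardised score or position-corrected B-score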
Active calls of the source: *; nt = no result given. Hits are enriched below; roughly 4.2% of the tested compounds scored in any of these assays.

SMILES | Mac1 fbg enh | CD11b adhes inh | Pyk2 oligo antag | Ec RNAP inh | Cav3 T inh
Cc1ccc(-c2cnc(NC(=O)c3cccc(Br)c3)s2)c(C)c1 | -3 | 14 | 0.99 | nt | -2.1
O=S(=O)(c1ccc(F)cc1)n1ccc(-c2cccc(OCc3ccc(Cl)cc3Cl)c2)n1 | nt | nt | 2.9 | nt | -2.7
Cc1ccc(C(=O)NNC(=S)NC(=O)c2ccc(Cl)cc2)cc1 | nt | nt | 0.81 | nt | -4.2*
CCOC(=O)N1CCN(C(=O)CCCOc2ccccc2)CC1 | 1 | 4 | 0.59 | 9 | 0.015
O=C1N(c2ccccc2)C2CS(=O)(=O)CC2N1c1ccc(Br)cc1 (configuration not stated) | nt | nt | -0.46 | 4 | -2.4*
O=C(Nc1ccccc1)N1CC=C(c2ccc(F)cc2)CC1 | -2 | -2 | 0.65 | 5 | -4.6*
Cn1c(/N=C/c2cccs2)nc2ccccc21 | nt | nt | 0.47 | 0 | 3*
Clc1cccc(-c2nnc(SCc3nc4ccccc4[nH]3)n2Cc2ccco2)c1 | 1 | 32 | 0.64 | 5 | -5.4*
CC1=CC2=NC(=O)CC(C)(C(=O)N(CC(=O)NC(C)(C)C)Cc3cccs3)N2C=C1 (configuration not stated) | nt | nt | -0.17 | nt | nt
Oc1ccc(Oc2ccc3c(C(F)(F)F)cc(C(F)(F)F)nc3n2)cc1 | nt | nt | -1.3 | nt | -6.9*
O=C(NNC(=S)NC(=O)c1cccnc1)c1ccc(Cl)cc1 | nt | nt | 0.18 | nt | -2.7
CCCCN=c1scc(-c2ccc3c(c2)NC(=O)CO3)n1N=C1CCCC1 | -4 | 35 | 0.23 | nt | 0.32
O=C(/C=C/c1cccc([N+](=O)[O-])c1)NCCSc1ccccc1 | nt | nt | 1.5 | nt | -3.7*
Cc1nc(NCCc2ccccc2)c2oc3ccccc3c2n1 | -4 | 53 | 1.9 | nt | -1.9
O=[N+]([O-])c1nn(-c2ccc3c(c2)OCCO3)n(O)c1=Nc1ccc(Cl)cc1 | nt | nt | -3.4* | nt | -2.2
Cc1ccnc(NC(=O)C23CC4CC(CC(C4)C2)C3)c1 | 5 | -4 | -0.57 | 0 | -6.1*
CCOC(=O)C1=C(C)N=C2SC(C)C(=O)N2C1c1ccc(C(=O)OC)cc1 (configuration not stated) | -10 | -1 | -0.38 | 11 | -7.5*
COc1ccc(NC(=O)CSc2ncc(-c3ccc(F)cc3)n2Cc2ccco2)cc1 | nt | nt | -2.2 | nt | 0.082
CCc1ccc(C2NC(=S)NC3=C2C(=O)CC(C)(C)C3)cc1 (configuration not stated) | -3 | 2 | nt | nt | nt
COc1ccc(-c2nc(CSCC(=O)NC3CCCc4ccccc43)c(C)o2)cc1 (configuration not stated) | 5 | 15 | 0.3 | nt | -8.2*
Nc1cc(-c2ccc(Cl)cc2)nn1S(=O)(=O)c1cccc2nsnc12 | 6 | 2 | nt | nt | -6.4*
O=C(Nc1ccc2c(c1)CCC2)c1cccc(S(=O)(=O)N2CCN(c3ccccc3)CC2)c1 | -4 | -2 | 0.27 | nt | -5.7*
Cc1cc(C)cc(NC(=O)Nc2ccc3c(c2)N(C)C(=O)CS3)c1 | -2 | -4 | nt | nt | 0.011
O=C(CN1CCN(Cc2ccccc2)CC1)Nc1cccc(C(F)(F)F)c1 | -3 | -1 | 0.74 | nt | -6.6*
Cn1c(C(=O)NCCc2c[nH]c3ccccc23)cc2sccc21 | -4 | 26 | nt | 3 | -5.3*
SMILES | Mac1 fbg enh | CD11b adhes inh | Pyk2 oligo antag | Ec RNAP inh | Cav3 T inh
Cc1ccccc1Cn1c(=N)n(CC(=O)c2ccco2)c2ccccc21 | 0 | 0 | 2.1 | 1 | -4.2*
O=C(Nc1cccc2cccnc12)c1ccc2c(c1)OCCO2 | -1 | -17 | -2.2 | nt | -4.5*
CC1(C)NC(=O)N(CCOCCOc2c(Cl)cc(Cl)cc2Cl)C1=O | -3 | -2 | -0.11 | nt | 0.1
CCOC(=O)Cc1csc(NC(=O)COc2ccc3ccccc3c2)n1 | 3 | -10 | 1.3 | nt | -10*
COc1ccc(S(=O)(=O)N(CC(=O)N/N=C/c2cccs2)c2cc(C)cc(C)c2)cc1OC | 4 | -24 | -3* | nt | -0.92
Cc1oc2c(c1C(=O)c1ccc(Cl)cc1)C(=O)C(=O)c1ccccc1-2 | -5 | -9 | -3.6* | nt | nt
Cc1ccc(C2c3c(-c4ccccc4O)n[nH]c3C(=O)N2Cc2ccncc2)cc1 (configuration not stated) | nt | nt | -2.4 | 4 | 0.78

Source: PubChem
